# “And” between values parts separate entries of the source, which are not always exact repeats. Equal entries are not always repeated. A structure can be active in one record and inactive in another. The source made the active and inactive calls. The calls were made as follows: active = hit-call score of the fitted dose curve at least 0.9, where 1 is the maximum; inactive = score below 0.9.
# Assay: ATG_MRE_CIS: Attagene CIS-FACTORIAL HepG2 Assay for human Metal Responsive Element (MRE) (AID 2282954)
# Conditions: HepG2 MRE cis-reporter transcription, Attagene multiplex; actives raise or lower the signal
# Outline: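 RT-PCR/capillary electrophoresis readout of reporter mRNA, 24 h post-dosing, in HepG2 cells transfected with multiplexed cis-regulated reporter constructs. Gain or loss of signal fitted bidirectionally against DMSO baseline.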
Structure (SMILES),AC50,outcome
CC(=O)[C@H]1CC[C@H]2[C@@H]3CCC4=CC(=O)CC[C@]4(C)[C@H]3CC[C@]12C,33.4 µM (active) and 38.9 µM (active) and 117 µM (active),inactive
CCCCOC(=O)C(C)Oc1ccc(Oc2ccc(C(F)(F)F)cn2)cc1 (centres undefined),,inactive
CCCCC(CC)CN1C(=O)C2C3C=CC(C3)C2C1=O (centres undefined),68.5 µM (active),
CCOC(=O)C(C)Oc1ccc(Oc2nc3ccc(Cl)cc3o2)cc1 (centres undefined),,inactive
CCN(CC)C(=O)c1cccc(C)c1,,inactive
COC(=O)c1cccc(C)c1S(=O)(=O)NC(=O)Nc1nc(OCC(F)(F)F)nc(N(C)C)n1,,inactive
OB(O)O,,inactive
CCCCOCCOCCOCc1cc2c(cc1CCC)OCO2,,inactive
CCCN(CCC)C(=O)SCC,,inactive
CCCOC(=O)NCCCN(C)C,,inactive
c1ccc(Nc2ccccc2)cc1,,inactive
CCOC(=O)COc1cc(-n2ncc(C(F)(F)F)c(C)c2=O)c(F)cc1Cl,,inactive
CCCCCOC(=O)COc1cc(N2C(=O)C3=C(CCCC3)C2=O)c(F)cc1Cl,,inactive

# — PubChem BioAssay (EPA / NIEHS)
